HEK293 tox: cytotoxic in the GLP-1 receptor inverse agonist counter-screen. AID 624418. actives 0.13% (n = 410,000). HEK293 cAMP-luciferase reporter cells, luminescence, 24 h. Potency, µM (series often up to 38.3 µM), for the others: at the top dose activity change, negative = inhibition, actives largely listed as inhibitors;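 also: loss of luciferase light is scored as toxicity; % is scaled to controls: 0 for no effect and ±100 for the full control effect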
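Compound-treated cells are incubated 24 hr at 37 deg C under 5% CO2 after a 12 hour attachment period, then luciferase detection reagent is added and luminescence is measured following 12 min at room temperature; lowered signal indicates toxicity.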
VP16 counter: counter-screen for ROR gamma inhibitors: Gal4-VP16 reporter; Potency, µM (doses to about 53.6 µM), inactives show at the highest dose activity, negative = inhibition, most hits filed as inhibitors; actives 3.5% (n = 310,000); Drosophila S2 Gal4-VP16 UAS-luciferase, luminescence, 20 h;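 also: Gal4-VP16 expression switched on by copper sulfate through the metallothionein promoter; % is scaled to controls: 0 for no effect and ±100 for the full control effect; nearly all actives have a fitted effect of over 50% in size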
RORgamma inh: inhibitors of mouse ROR gamma transcriptional activity. P51450. Drosophila S2 Gal4-RORgamma UAS-luciferase reporter, 20 h. Potency, µM (doses to about 53.6 µM), for the others: at the highest dose activity change, negative = inhibition, actives largely listed as inhibitors. actives 5.4% (n = 310,000). AID 2551; also: % is scaled to controls: 0 for no effect and ±100 for the full control effect; nearly all actives have a fitted effect of over 60% in size
Target sequence (P51450 whole entry, looked up, the tested form may be a part): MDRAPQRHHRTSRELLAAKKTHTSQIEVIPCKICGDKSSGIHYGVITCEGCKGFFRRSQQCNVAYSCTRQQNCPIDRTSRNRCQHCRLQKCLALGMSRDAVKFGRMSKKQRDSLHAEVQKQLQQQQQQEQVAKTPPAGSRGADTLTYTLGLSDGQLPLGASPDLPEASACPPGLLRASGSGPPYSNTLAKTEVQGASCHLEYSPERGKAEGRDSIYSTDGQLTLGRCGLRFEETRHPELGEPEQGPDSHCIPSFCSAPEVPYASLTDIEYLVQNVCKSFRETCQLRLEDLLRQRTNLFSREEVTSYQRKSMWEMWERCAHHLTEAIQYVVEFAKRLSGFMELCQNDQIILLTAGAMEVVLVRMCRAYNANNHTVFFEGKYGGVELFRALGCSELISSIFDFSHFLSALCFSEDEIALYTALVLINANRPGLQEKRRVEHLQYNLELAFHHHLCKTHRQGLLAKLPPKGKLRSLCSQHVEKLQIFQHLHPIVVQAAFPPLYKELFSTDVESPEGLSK
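Read-out: Photinus luciferase luminescence; inhibitors lower reporter signal. Insect Schneider cells with Gal4-ROR gamma fusion under metallothionein promoter, UAS reporter; 700 uM final copper sulfate induction, 20 hr, ambient temperature.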
GLP1R inv ag: GLP-1 receptor (human) inverse agonism. P43220. HEK293 GLP-1R CRE-luciferase, luminescence, 24 h; GLP-1R form is constitutively active. Potency, µM (top dose mostly 38.3 µM), inactives show at the highest dose activity change, negative = inhibition, most hits filed as inhibitors. actives 1.6% (n = 410,000). AID 624417; also: % is scaled to controls: 0 for no effect and ±100 for the full control effect; nearly all actives have a fitted effect of over 55% in size
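Inverse agonists were sought by their lowering of basal cAMP reporter luciferase output in HEK293 cells stably carrying constitutively active human GLP-1R, after 24 h compound treatment.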
GLP1R ag: activates the human GLP-1 receptor. HEK293 GLP-1R CRE-luciferase, luminescence, 4-6 h; cells express a hypersensitive GLP-1R form. Potency, µM (top dose mostly 45.6 µM), without a hit: at the highest dose activation, actives largely listed as activators. actives 0.007% (n = 380,000). AID 624172; also: % of control where 0% means no effect
Active calls of the source: *; u = inconclusive; x = no result shown; [ ] = remark or other dose. A selection: hits, their analogues and other compounds. The true share with any hit is near 5.9%. Calls follow the shape of the dose curve; as a rule, active = well fitted curve in the direction sought with a large enough effect; inconclusive = small, poorly fitted or top-dose-only effect, or another doubt; inactive = no such curve, though single readings can be large; an effect the other way counts as inactive or inconclusive. Potency is read from the fitted curve at half-maximal effect.

SMILES	HEK293 tox	VP16 counter	RORgamma inh	GLP1R inv ag	GLP1R ag
O=C(CNc1ccc2ccccc2c1)N/N=C/c1ccc([N+](=O)[O-])o1	-14%	u	-18%	15%	5%
Cc1ccc(/C=N/n2cc(-c3ccccc3)[nH]c2=S)s1	-15%	5µM*	0.45µM*	-26%	8%
COc1cccc(C(=O)NC(=S)Nc2cccnc2)c1	-19%	-25%	u	6%	0%
COc1ccc2cc(C(=O)NCc3ccco3)c(=Nc3ccc(C(=O)O)cc3)oc2c1	-19%	2.8µM*	1.1µM*	-11%	-6%
CN(C)c1ccc(/C=N/NC(=O)c2cc(=O)[nH]c3ccccc23)cc1	2%	1%	0%	22%	-2%
Cc1ccc(S(=O)(=O)CCC(=O)OCC(=O)c2cc(C)ccc2C)cc1	0%	x	x	5%	-8%
O=c1c2ccccc2c(C=NCCCN2CCOCC2)c(O)n1Cc1ccccc1	-10%	-5%	1%	u	19%
Cc1cc(NC(=S)NC(=O)CC(C)C)ccc1Br	-34%	u	2.8µM*	0%	-2%
Cc1ccc2c(c1)Oc1ccc(NC(=O)CCl)cc1C(=O)N2	u	18µM*	10µM*	11µM*	7%
COC(=O)CN1C(=O)[C@@H]2[C@H](C1=O)[C@@H]1CC(C(=O)OC)=C[C@@H](C(=O)OC)C3C1=C(C(=O)[C@@]3(C)NC(=O)c1ccccc1)[C@@H]2C (some centres undefined)	x	-18%	-16%	x	x
CCC1=C2CC[C@H]3C(=O)N(c4ccccc4)C(=O)[C@H]3[C@H]2[C@@]2(C)C(=O)N(Cc3ccccc3)C(=O)N2C1=O	x	-12%	-3%	x	x
COc1ccc(NC(=O)Nc2cc(C)ccn2)cc1	0%	x	x	u	-1%
NC(=O)[C@H]1CC2(CC(c3cccc(NC(=O)COc4ccc(Cl)cc4)c3)=NO2)CN1C(=O)C(c1ccccc1)c1ccccc1 (some centres undefined)	u	4%	45%	5.6µM*	-4%
COC(=O)c1csc(C(=O)c2c[nH]c3ccccc23)n1	x	6%	15%	x	x
COCc1cc(C)nc2sc3c(c12)NC(c1ccc(O)cc1)N(c1ccc(OC)cc1)C3=O (centres undefined)	33%	x	x	28%	x
C[N+]12CCCC[C@@H]1CCC(=C(c1cccs1)c1cccs1)C2 (some centres undefined)	x	-2%	31%	x	-3%
COc1cccc([C@@H]2Oc3ccc(OC)cc3C[C@H]2OC(=O)NCc2ccco2)c1	x	-10%	19%	x	x
O=C1C=C(N(CCO)Cc2ccccc2)c2ccccc2C1=O	6%[0.307 µM]	u	7.1µM*	19%[0.307 µM]	-25%
CCOC(=O)Cn1c(=NC(=O)c2cc(-c3cccs3)nc3ccccc23)sc2cc(S(N)(=O)=O)ccc21	-4%	11µM*	16µM*	u	-32%
O=C1NC2(CCCCC2)NN1c1ccccc1	1%	5%	-3%	u	-1%
COc1cccc(-c2csc(N3CCN(C(=S)Nc4cccc(C)c4)CC3)n2)c1	1%	3.2µM*	7.1µM*	u	-4%
CCCCc1cc(=O)oc2cc(O)cc(O)c12	218%	22µM*	-38%	u	12%
S=C(NCCc1ccccc1)Nc1c(Cl)cccc1Cl	u	-27%	13µM*	u	17%
OC[C@@H]1O[C@@H](Oc2ccc(O)cc2)[C@H](O)[C@@H](O)[C@@H]1O	x	0%	22%	x	x
CC(=O)CCc1ccc(OCC(O)CNCCOc2ccc(C)cc2)cc1 (centres undefined)	4%	-4%	-11%	u	0%
SMILES	HEK293 tox	VP16 counter	RORgamma inh	GLP1R inv ag	GLP1R ag
c1ccc(CNc2nc(-c3ccccn3)nc3ccccc23)cc1	-45%	3.5µM*	2.5µM*	u	3%
COc1ccc(CCNC(=O)c2ccc3c(c2)nc2n3CCCCC2)cc1OC	6%	x	x	34%	x
NC(=O)c1ccc(N=Cc2ccc([N+](=O)[O-])s2)cc1	u	5.6µM*	u	-15%	-4%
Cc1cc(-c2ccccc2)n2ncc(-c3ccccc3)c2n1	-8%	10µM*	u	u	-1%
Cc1ccc(-c2csc3nc[nH]c(=S)c23)cc1C	u	u	0.45µM*	u	4%
COc1ccccc1N(C)S(=O)(=O)c1ccc(C(=O)NNC(=O)c2ccccc2O)cc1	-5%	x	x	u	-11%
C=C1C(=O)[C@@]23[C@H](O)C[C@@H]4C(C)(C)CC[C@H](O)[C@@]4(C)[C@@H]2CC[C@@H]1[C@H]3O	u	5.6µM*	2.8µM*	u	-10%
COc1cccc(C(=O)c2cn(CC(=O)Nc3ccc4c(c3)OCCO4)c3nc(C)ccc3c2=O)c1	-8%	x	x	7%	x
Cc1cc2cc(C#N)c(NCCNC(=S)NCCCN3CCOCC3)nc2cc1C	14%	-4%	-42%	u	13%
CCOc1ccc(-c2nc(CSCC(=O)NCc3ccc(Cl)cc3)c(C)o2)cc1	7%	x	x	-19%	x
Oc1ccccc1C=NNC(=S)Nc1ccc(F)cc1	24%	x	x	u	11%
CCOC(=O)c1c(CN2CCN(C)CC2)n(-c2ccccc2)c2cc(Br)c(O)cc12	13%	-7%	18%	u	4%
Cc1ccc(C)c(/C=N/Nc2ccccn2)c1	-14%	0%	10µM*	-17%	3%
COc1cccc(-c2csc(N3CCN(Cc4ccccc4)CC3)n2)c1	4%	u	13µM*	0%	25%
CCOc1cc(C(=O)Nc2ccc(NC(=O)c3cc4ccccc4o3)c(OC)c2)cc(OCC)c1OCC	2%	x	x	3%	x
CCCCN(CCCNC(=O)c1cc(Nc2ccc(OC)c(OC)c2)nc2ccccc12)Cc1ccccc1	-24%	x	x	u	x
CN(Cc1ccc(Cl)cc1)C(=O)CNC(=O)C12CC3CC(CC(C3)C1)C2	-1%	x	x	8.9µM*	4%
Cc1ccc(OCC(=O)N/N=C\c2ccc(C)o2)c([N+](=O)[O-])c1	1%	8%	8%	1%	10%
CCCCc1n[nH]c(=S)n1Cc1ccccc1	-22%	16µM*	4µM*	u	10%
N#CCCn1c(=O)cnc2cnc(Oc3cccc(Cl)c3)nc21	x	3%	-2%	x	x
CC(=O)Nc1cccc(C(=O)/C=C/c2ccc(F)cc2)c1	u	u	13µM*	u	-4%
CCOC(=O)c1cnc2ccccc2c1Nc1ccc2c(c1)OCCO2	-2%	u	11µM*	u	10%

Screening data from PubChem.
